Six compounds from PubChem BioAssay (EPA / NIEHS) can be followed below.

Inconclusive results are not listed. Activity calls are given as the source filed them. Rule for the calls, unless noted: active = hit-call score of the fitted dose curve at least 0.9, where 1 is the maximum; inactive = score below 0.9.

Read-out in test [1]: Monokine induced gamma interferon (MIG), CXCL9 (gene 4283)
Kind of test: BSK_3C_MIG: BioMAP Diversity Plus: 3C Assay for Monokine induced gamma interferon (MIG) Biomarker Activity (AID 2283021).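 For AC50: MIG protein level measured by immunoassay in the treated endothelial cultures.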 As to conditions: primary human endothelial cells (HUVEC); actives raise or lower the signal. The gist of the method:
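Primary human umbilical vein endothelial cells in the 3C system were exposed to chemical for 24 h, after which MIG was quantified by ELISA. Activity was fitted bidirectionally against DMSO as negative control and baseline.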

Test [2] in a line: BSK_3C_SRB: Viability Assessment in the BioMAP Diversity Plus: 3C Assay (AID 2283023).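 Note: fitted both ways against DMSO so a hit may be signal rise or drop.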 The note with it: primary human endothelial cells (HUVEC). An outline of the steps: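 Primary human umbilical vein endothelial cells in the 3C system were read 24 h after compound dosing. Total protein was stained with 0.1% sulforhodamine B after 10% TCA fixation and read at 560 nm, with bidirectional fitting against DMSO as baseline.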

Read-out in test [3]: Matrix Metallopeptidase 1 (MMP1), MMP1 (gene 4312)
Kind of test: BSK_BE3C_MMP1: BioMAP Diversity Plus: BE3C Assay for Matrix Metallopeptidase 1 (MMP1) Biomarker Activity (AID 2283024). The note with it: primary human bronchial epithelial cells; actives raise or lower the signal. An outline of the steps: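 Primary human bronchial epithelial cells were dosed with test chemicals, and MMP1 levels were measured by ELISA 24 h later. Data were fitted bidirectionally against DMSO as the negative control and activity baseline.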

A short description of test [4]: BSK_3C_Vis: BioMAP Diversity Plus: 3C Assay for Morphology Visualization (AID 2283025).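 Note: fitted both ways so gain or loss versus DMSO counts.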 As to conditions: primary human endothelial cells (HUVEC). An outline of the steps: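 Human umbilical vein endothelial cells in the 3C system were imaged by light microscopy 24 h after chemical dosing to record cell morphology. Activity was fitted bidirectionally against DMSO as negative control and baseline; the endpoint serves as a background control.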

Read-out in test [5]: Pselectin, SELP (gene 6403)
Briefly: BSK_4H_Pselectin: BioMAP Diversity Plus: 4H Assay for Pselectin Biomarker Activity (AID 2283026). As to conditions: primary human endothelial cells (HUVEC); actives raise or lower the signal. The gist of the method:
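Primary human umbilical vein endothelial cells were exposed to test chemical for 24 h, then cell-surface P-selectin was quantified by ELISA. Activity was fitted bidirectionally against DMSO as negative control and baseline.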

Test [6] is described as follows: BSK_4H_SRB: Viability Assessment in the BioMAP Diversity Plus: 4H Assay (AID 2283027).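 For AC50: curves fitted both ways versus DMSO so AC50 may be loss or gain.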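 Note: cells exposed to compound for 24 h before staining.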 The note with it: primary human endothelial cells (HUVEC). The gist of the method:
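Human umbilical vein endothelial cells were dosed with chemical and, after 24 h, fixed with 10% TCA, stained with 0.1% sulforhodamine B, and read at 560 nm to give total protein as a cytotoxicity measure. Bidirectional fitting relative to DMSO control.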

Test [7] is described as follows: BSK_BE3C_SRB: Viability Assessment in the BioMAP Diversity Plus: BE3C Assay (AID 2283028).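 For AC50: fitted both ways so AC50 may mark signal gain or loss versus DMSO.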 The note with it: primary human bronchial epithelial cells. An outline of the steps: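 Human primary bronchial epithelial cells were exposed to test chemicals for 24 h. Total protein in parallel cultures was then measured by staining with 0.1% sulforhodamine B after 10% TCA fixation, with absorbance read at 560 nm. Activity was fitted bidirectionally against DMSO.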

Read-out in test [8]: Thrombomodulin, THBD (gene 7056)
Kind of test: BSK_3C_Thrombomodulin: BioMAP Diversity Plus: 3C Assay for Thrombomodulin Biomarker Activity (AID 2283029). The note with it: primary human endothelial cells (HUVEC); actives raise or lower the signal. The gist of the method: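 Primary human umbilical vein endothelial cells (3C system) were exposed to chemical for 24 h, then thrombomodulin levels were measured by ELISA. Activity was fitted bidirectionally against the DMSO negative control as baseline.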

Read-out in test [9]: Urokinase-type plasminogen activator receptor (uPAR), PLAUR (gene 5329)
Briefly: BSK_4H_uPAR: BioMAP Diversity Plus: 4H Assay for Urokinase-type plasminogen activator receptor (uPAR) Biomarker Activity (AID 2283030). The note with it: primary human endothelial cells (HUVEC); actives raise or lower the signal. The gist of the method: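 Primary human umbilical vein endothelial cells were exposed to chemical for 24 h before cell-surface uPAR was quantified by ELISA. Activity was fitted bidirectionally against the DMSO negative control baseline.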

Read-out in test [10]: Vascular endothelial growth factor receptor 2 (Homo sapiens) (UniProt P35968)
Briefly: BSK_4H_VEGFRII: BioMAP Diversity Plus: 4H Assay for Vascular endothelial growth factor receptor 2 (VEGFR2) Biomarker Activity (AID 2283031). The note with it: primary human endothelial cells (HUVEC); actives raise or lower the signal. The gist of the method: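 Primary human umbilical vein endothelial cells in the BioMAP 4H system were dosed with test chemical, and 24 h later VEGFRII was measured by ELISA. Activity was fitted bidirectionally against DMSO as negative control and baseline.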

Read-out in test [11]: Human Leukocyte Antigen - DR isotype (HLADR), HLA-DRA (gene 3122)
Briefly: BSK_BE3C_HLADR: BioMAP Diversity Plus: BE3C Assay for Human Leukocyte Antigen - DR isotype (HLADR) Biomarker Activity (AID 2283032). As to conditions: primary human bronchial epithelial cells; actives raise or lower the signal. The gist of the method: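 Human primary bronchial epithelial cells in the BE3C system were exposed to chemicals for 24 h, after which HLA-DR levels were quantified by ELISA. Activity was fitted bidirectionally, gain or loss of signal, against DMSO as negative control and baseline.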

Read-out in test [12]: Vascular cell adhesion molecule 1 (VCAM1), VCAM1 (gene 7412)
Kind of test: BSK_4H_VCAM1: BioMAP Diversity Plus: 4H Assay for Vascular cell adhesion molecule 1 (VCAM1) Biomarker Activity (AID 2283033).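 For outcome: cell-surface VCAM-1 protein measured by ELISA.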 As to conditions: primary human endothelial cells (HUVEC); actives raise or lower the signal. An outline of the steps: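 Primary human umbilical vein endothelial cells were exposed to chemicals for 24 h, after which VCAM-1 was quantified by ELISA. Responses were fitted bidirectionally against DMSO as negative control and activity baseline.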

Read-out in test [13]: Interferon-gamma inducible Protein 10 (IP10), CXCL10 (gene 3627)
Briefly: BSK_BE3C_IP10: BioMAP Diversity Plus: BE3C Assay for Interferon-gamma inducible Protein 10 (IP10) Biomarker Activity (AID 2283034). As to conditions: primary human bronchial epithelial cells; actives raise or lower the signal. The gist of the method: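 Human primary bronchial epithelial cells were exposed to chemicals for 24 hours, after which IP-10 levels were measured by ELISA. Data were fitted bidirectionally against DMSO, which served as the negative control and activity baseline.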

Read-out in test [14]: Plasminogen activator inhibitor-1 (PAI1), SERPINE1 (gene 5054)
Briefly: BSK_BE3C_PAI1: BioMAP Diversity Plus: BE3C Assay for Plasminogen activator inhibitor-1 (PAI1) Biomarker Activity (AID 2283037). The note with it: primary human bronchial epithelial cells; actives raise or lower the signal. The gist of the method:
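Human primary bronchial epithelial cells were exposed to chemical for 24 h, then PAI-1 was quantified by ELISA. Activity was fitted bidirectionally relative to the DMSO negative control baseline.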

Read-out in test [15]: urokinase plasminogen activator (uPA), PLAU (gene 5328)
Kind of test: BSK_BE3C_uPA: BioMAP Diversity Plus: BE3C Assay for urokinase plasminogen activator (uPA) Biomarker Activity (AID 2283038).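 For outcome: uPA protein level quantified by ELISA in cell cultures; uPA read one day after compound addition.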 The note with it: primary human bronchial epithelial cells; actives raise or lower the signal. An outline of the steps: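 Human primary bronchial epithelial cells were exposed to chemical for 24 h, then uPA levels were measured by ELISA. Responses were fitted bidirectionally against DMSO as negative control and baseline. Parallel SRB staining of total protein gauged overt cytotoxicity.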

Read-out in test [16]: Urokinase-type plasminogen activator receptor (uPAR), PLAUR (gene 5329)
Briefly: BSK_BE3C_uPAR: BioMAP Diversity Plus: BE3C Assay for Urokinase-type plasminogen activator receptor (uPAR) Biomarker Activity (AID 2283039).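 For outcome: cells exposed to compound for one day before measurement.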 As to conditions: primary human bronchial epithelial cells; actives raise or lower the signal. The gist of the method:
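Primary human bronchial epithelial cells were dosed with chemical and harvested 24 h later; uPAR was quantified by ELISA. Activity was fitted bidirectionally against DMSO as negative control and baseline.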

Read-out in test [17]: Interleukin-6 (IL6), IL6 (gene 3569)
Briefly: BSK_CASM3C_IL6: BioMAP Diversity Plus: CASM3C Assay for Interleukin-6 (IL6) Biomarker Activity for (AID 2283040). The note with it: primary human coronary artery smooth muscle cells; actives raise or lower the signal.

Read-out in test [18]: Tissue plasminogen activator (tPA), PLAT (gene 5327)
Briefly: BSK_BE3C_tPA: BioMAP Diversity Plus: BE3C Assay for Tissue plasminogen activator (tPA) Biomarker Activity (AID 2283041).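 For outcome: tPA level quantified by ELISA one day after compound addition.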 The note with it: primary human bronchial epithelial cells; actives raise or lower the signal. The gist of the method: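 Human primary bronchial epithelial cells were dosed with chemical and tPA biomarker levels measured by ELISA 24 hours later. Activity was fitted bidirectionally against DMSO as negative control and baseline.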

The target in test [19] is human Vitamin D Receptor (VDR), VDR (gene 7421) (UniProt P11473). Kind of test: ATG_VDR_TRANS: Attagene TRANS-FACTORIAL HepG2 Assay for human Vitamin D Receptor (VDR) (AID 2283022; active = hit-call score of the fitted dose curve at least 0.9, where 1 is the maximum). The gist of the method:
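HepG2 cells were transiently transfected with multiple GAL4-UAS reporter units, so signal reflects exogenous chimeric receptor-Gal4 activity. After 24 h compound exposure, reporter mRNA was measured by RT-PCR, fluorescent labelling and capillary electrophoresis, fitted for gain of signal versus DMSO.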

Read-out in test [20]: Monokine induced gamma interferon (MIG), CXCL9 (gene 4283)
Kind of test: BSK_BE3C_MIG: BioMAP Diversity Plus: BE3C Assay for Monokine induced gamma interferon (MIG) Biomarker Activity (AID 2283035). As to conditions: primary human bronchial epithelial cells; actives raise or lower the signal. The gist of the method: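 ELISA read-out of MIG in human lung bronchial epithelial primary cultures, 24 h post-dosing. Bidirectional curve fit vs DMSO baseline.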

human Vitamin D Receptor (VDR), VDR (gene 7421), sequence (P11473 whole entry, looked up, the tested form may be a part): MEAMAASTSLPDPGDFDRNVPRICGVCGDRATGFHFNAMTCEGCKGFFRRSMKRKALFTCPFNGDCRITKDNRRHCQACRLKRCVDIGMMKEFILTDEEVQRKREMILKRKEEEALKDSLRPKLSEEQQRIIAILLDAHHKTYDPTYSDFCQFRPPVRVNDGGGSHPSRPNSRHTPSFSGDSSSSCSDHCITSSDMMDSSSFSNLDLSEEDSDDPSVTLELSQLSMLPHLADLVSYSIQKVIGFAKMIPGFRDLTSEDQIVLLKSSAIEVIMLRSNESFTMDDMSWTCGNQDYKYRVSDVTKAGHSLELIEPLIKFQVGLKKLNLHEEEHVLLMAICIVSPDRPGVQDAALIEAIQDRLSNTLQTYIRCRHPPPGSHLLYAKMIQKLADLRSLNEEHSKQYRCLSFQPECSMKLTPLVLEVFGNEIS

What is called AC50 is the concentration at which the activity in the assay is half-maximal. As for `c1ccc(Sc2ccccc2)cc1`, the result in [1], in test [7], in test [10], in [16] and in [17] was inactive. The AC50 in [2] was 32.3 µM (active); in [3], 0.016 µM (active); in test [4] it was 37.8 µM (active); in test [5], 29.6 µM (active); in test [6], 31.1 µM (active); in test [8] it was 20 µM (active). Also, the AC50 in test [9] was 32.7 µM (active); in test [11], 29.9 µM (active); in [12] it was 31.3 µM (active); in test [13], 30.1 µM (active); in test [14], 28.1 µM (active); in test [15], 25.6 µM (active). In addition, the concentration at half-maximal activity (AC50) in test [18] was 20 µM (active).

`O=C(c1ccc(OCCN2CCCCC2)cc1)c1c(-c2ccc(O)cc2)sc2cc(O)ccc12`: the AC50 in [1] is 36.1 µM (active); in test [2], 18.8 µM (active); in [3] it was 32.2 µM (active); in test [4], 22.3 µM (active); in [5], 25.2 µM (active); in test [6], 33.2 µM (active). Also, the AC50 in test [7] is 38.1 µM (active); in test [9] it was 25.3 µM (active); in test [11], 20.3 µM (active); in test [12] it was 34.5 µM (active); in test [13], 39.2 µM (active); in [14], 22.4 µM (active). Moreover, the AC50 is 34 µM (active) in test [15], 31.8 µM (active) in test [16], 20.1 µM (active) in [17] and 20 µM (active) in test [18]. The compound was called inactive in [19], in test [8] and in [10].

For `CC(C)(C)c1cccc(O)c1`, the outcome in test [1], in test [19], in test [2], in test [3], in [4] and in [5] was inactive. Further, the outcome in test [6], in test [7], in [8], in [9], in [10] and in test [11] was inactive. For the same compound, the result in test [12], in test [13], in test [14], in test [15], in test [16] and in test [17] was inactive. For the same compound, in test [18], the outcome was inactive.

As to `CCC(=O)OCC=Cc1ccccc1`, the result in test [1], in [19], in test [2], in [3], in test [4] and in [5] was inactive. Besides, the outcome in test [6], in [7], in test [8], in test [9], in [10] and in test [11] was inactive. Also, the result in test [12], in [13], in test [14], in test [15], in [16] and in [17] was inactive. Besides, the outcome in test [18] was inactive.

As to `CC=CC(=O)C1=C(C)C=CCC1(C)C`, the outcome in [1], in test [2], in test [3], in test [4], in [5] and in test [6] was inactive. Further, the result in [7], in test [8], in test [9], in test [10], in [11] and in test [12] was inactive. Besides, the result in test [13], in [14], in test [15], in test [16], in [17] and in test [18] was inactive.

Regarding `CCCCOCCOCCO`, the result in test [1], in test [2], in test [3], in test [4], in test [5] and in test [6] was inactive. For the same compound, the outcome in test [7], in [8], in test [9], in test [10], in test [11] and in [12] was inactive. For the same compound, the outcome in [13], in [20], in [14], in [15], in test [16] and in test [17] was inactive. In test [18], the outcome was inactive.
